Compounds with a hit are over-represented: about 31% of the library has one in this group of screens.
CYP2C19 act: cytochrome P450 2C19 (human) activation; AID 1025; 96,000 tested, under 10 active; recombinant CYP2C19, luciferin-H EGE luminescence; active compounds read high; 0 = fully inhibited enzyme, 1 = untreated enzyme; activation factor at 5 µM;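 active means activation factor of at least 2 at 5 µM in the primary screen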;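 further: 0 = wells with 2.5 mM tranylcypromine and 1 = vehicle-only wells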
Target sequence (P33261 whole entry, looked up): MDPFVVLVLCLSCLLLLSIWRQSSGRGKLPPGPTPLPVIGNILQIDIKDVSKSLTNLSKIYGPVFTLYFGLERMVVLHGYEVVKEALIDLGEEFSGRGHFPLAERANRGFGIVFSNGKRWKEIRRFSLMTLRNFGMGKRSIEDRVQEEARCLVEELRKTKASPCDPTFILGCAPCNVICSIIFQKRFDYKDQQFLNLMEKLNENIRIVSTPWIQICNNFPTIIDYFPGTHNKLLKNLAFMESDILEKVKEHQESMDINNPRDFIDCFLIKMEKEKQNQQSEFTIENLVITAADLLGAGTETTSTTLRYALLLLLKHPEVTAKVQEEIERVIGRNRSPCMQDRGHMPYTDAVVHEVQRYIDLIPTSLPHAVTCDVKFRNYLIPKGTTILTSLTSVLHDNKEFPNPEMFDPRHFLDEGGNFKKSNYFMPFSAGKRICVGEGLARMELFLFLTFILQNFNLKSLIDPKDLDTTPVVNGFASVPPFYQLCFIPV
CYP2C19 inhib: inhibitors of human CYP2C19; P33261; CYP2C19 Supersomes, luciferin-H EGE luminescence, 30 min; inhibition, % at 5 µM; actives 21% (n = 96,000); AID 778;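 active means CYP2C19 inhibition above a set limit at 5 µM in the primary screen, cut at about 50% in these data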;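 further: plate controls were negative control wells for no effect and 2.5 mM tranylcypromine positive control for full effect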
PLAP act: activates human placental alkaline phosphatase | P05187 | purified PLAP enzyme, luminescent substrate read-out; active compounds read high | activation fold at 20 µM | actives 1.2% (n = 96,000) | AID 696; in the data active means activation fold above about 2
CYP2C9 inhib: human CYP2C9 inhibition; inhibition, % at 5 µM; CYP2C9 Supersomes, luciferin-H conversion, luminescence; P11712; AID 777; actives 20% (n = 96,000);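 active means blocking of liver enzyme CYP2C9 beyond about 50% at 5 µM, limit read from the data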
CYP2C9 activ: activators of human CYP2C9 | recombinant CYP2C9, luciferin-H conversion, luminescence; active compounds read high; factor 1 = untreated enzyme, 0 = blocked | activation factor at 5 µM | actives 1.4% (n = 96,000) | AID 1024;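 active means activation factor of 2 or more for CYP2C9 at a 5 µM dose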;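 further: 0 = sulfaphenazole-blocked wells and 1 = vehicle-only wells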
* marks the source's active call; other numbers are inactive results; · = no result given.

SMILES	CYP2C19 act	CYP2C19 inhib	PLAP act	CYP2C9 inhib	CYP2C9 activ
Cc1nc(N2CCN(Cc3ccc4c(c3)OCO4)CC2)nc2c1C(=O)CC(c1ccco1)C2 (stereo not given)	0.3	73.2*	1.6	88.5*	0.1
CCn1c(C(Cc2ccccc2)NC(=O)COC)nc2ccccc21 (stereo not given)	0.2	80.7*	0.8	21.9	0.8
CN1CCN(c2nc(N3CCN(c4ccccc4)CC3)ncc2F)CC1	0.4	61.8*	1.2	19.4	0.8
COc1ccc(NC(=O)N2CCN(c3cccc(C(F)(F)F)c3)CC2)cc1	1.1	-9.7	0.9	-31.4	1.3
Cc1ccc(S(=O)(=O)N2CCOCC2)cc1C(=O)N1c2ccccc2Sc2ccccc21	0.9	14.3	1.3	61.3*	0.4
Cc1occc1-c1nnc(SCC(=O)c2ccccc2)n1CC1CCCO1 (stereo not given)	0.8	15.0	1	-3.3	1
COc1ccc(CN2C(=O)CCC2(C)C(=O)NC2CCCCCC2)cc1 (stereo not given)	1	3.0	1.1	-4.2	1
COc1cc(-n2c(C)nc3cc(C(=O)N4CCOCC4)ccc32)cc(OC)c1OC	1.1	-14.3	1.3	-13.4	1.1
COc1ccc(-c2noc(C)c2-c2ccc3ccccc3n2)c(O)c1	0	100.2*	1.2	72.0*	0.3
Fc1ccc(Br)cc1C1C=C(c2cccnc2)Nc2ncnn21 (stereo not given)	0.1	87.7*	1	53.8*	0.5
Oc1ccccc1C1=Nc2ncnn2C(c2ccc(F)cc2)C1 (stereo not given)	0.4	56.6*	1.3	48.8	0.5
CC1S/C(=C(\C#N)C(=O)NCc2ccco2)N(c2ccc(F)cc2)C1=O (stereo not given)	0.9	8.8	1.2	2.4	1
c1cncc(C2Nc3ccccc3-c3nc4ccccc4n32)c1 (stereo not given)	0.6	37.2	0.9	57.1*	0.4
CC(C)(C)NC(=O)CSC(=Nc1cccc(F)c1)NC#N	0.9	6.3	1	31.7	0.7
CCn1c(SCC(=O)NC2CCCC2)nnc1-c1c[nH]c2ccccc12	0.6	41.9	0.9	78.5*	0.2
CCOC(=O)C1CCN(C(=O)COC(=O)COc2ccccc2OC)CC1	1	4.9	1.3	-21.7	1.2
Cc1ccc(NC(=O)NC(=O)CSc2nnnn2C)c(C)c1	0.8	15.9	0.7	-14.2	1.1
Cc1cccc(C)c1NC(=O)C1(NC(=O)C2CCCN2C(=O)OC(C)(C)C)CCCCC1 (stereo not given)	1.1	-13.5	1.2	-12.5	1.1
O=S(=O)(c1ccccc1)N(Cc1ccccc1)c1ccccn1	0.3	66.9*	0.8	56.8*	0.4
Cc1ccc(CNC(=O)C2CCCCC2C(=O)O)cc1 (stereo not given)	1	4.2	0.9	7.6	0.9
O=C1c2ccccc2C(=O)N1CCCc1nc2ccccc2c(=O)n1Cc1ccco1	0.9	7.4	0.9	13.5	0.9
[O-][n+]1onc2c3ccnnc3ccc21	1.1	-9.4	1	-4.8	1
Cn1c(C(=O)Nc2ccc3c(c2)OCO3)cc2sccc21	0	95.5*	0.7	23.4	0.8
O=C(Cc1cccs1)Nc1ccccc1NC(=O)Cc1cccs1	0.5	50.6*	0.8	27.8	0.7
CCOC(=O)/C(C#N)=C1/SC(CC)C(=O)N1c1ccc(Br)cc1 (stereo not given)	0.2	78.4*	1.1	40.8	0.6
SMILES	CYP2C19 act	CYP2C19 inhib	PLAP act	CYP2C9 inhib	CYP2C9 activ
CCOC(=O)CNC(=O)Cn1cnc2c(nnn2-c2ccc(C)cc2)c1=O	1.1	-8.7	1	-15.5	1.2
O=C(CCn1nnc(-c2cccs2)n1)NC1CCCCC1	0.2	76.2*	1	-32.5	1.3
C/C(N)=C(/C#N)C(=O)CSc1nnnn1-c1ccc(C)cc1C	0	100.4*	1.6	30.9	0.7
COC(=O)c1c(-c2ccc(C)cc2)csc1NC(=O)Cc1ccc(OC)c(OC)c1	0.7	35.0	1.7	72.1*	0.3
Cc1noc(C)c1COc1cccc(C(=O)OCC(=O)N2CC(=O)Nc3ccccc32)c1	0.4	58.9*	0.9	63.1*	0.4
COC(=O)c1ccc(-c2nc(O)c3cnccn23)cc1	0.5	50.8*	0.8	49.4	0.5
Cc1ccc(C(C(=O)NC2CCCCC2)N(Cc2ccco2)C(=O)Cc2c[nH]c3ccccc23)o1 (stereo not given)	0.5	53.6*	1.3	45.8	0.5

Screens as filed in PubChem.
